# In the supplement of paper PMC8728848:
# Many of the other results were omitted from the sample, so the strongest signals are more common in it than they were.
# B1: CGL (Crenomytilus grayanus), H2FH31 (protein)
# chain: MTTFLIKHKASGKFLHPYGGSSNPANNTKLVLHSDIHERMYFQFDVVDERWGYIKHVASGKIVHPYGGQANPPNETNMVLHQDRHDRALFAMDFFNDNIMHKGGKYIHPKGGSPNPPNNTETVIHGDKHAAMEFIFVSPKNKDKRVLVYA
# Key:
# Experiment in all cases: glycan array binding signal (z-score within array); higher = stronger binding
# Conditions in all cases: glycan notation: IUPAC condensed, linker removed
# [1] = target: Fuc(a1-2)Gal(b1-3)GlcNAc(b1-2)Man(a1-3)[Fuc(a1-2)Gal(b1-3)GlcNAc(b1-2)Man(a1-6)]Man(b1-4)GlcNAc(b1-4)GlcNAc
# Outline: (§1)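 Negative Z-scores can be read as non-binding. The Z-score is calculated within each array and then averaged across arrays of one protein sequence at different concentrations or buffers and across linkers. Arrays, 3228 in all, were curated from the Consortium for Functional Glycomics database and kept only where the protein sequence was available.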
# [2] = target: Fuc(a1-2)Gal(b1-3)GlcNAc(b1-3)[Gal(b1-4)GlcNAc(b1-6)]Gal(b1-4)Glc
# Outline: as §1
# [3] = target: Fuc(a1-2)Gal(b1-3)[Fuc(a1-4)]GlcNAc
# Outline: as §1
# [4] = target: Fuc(a1-2)Gal(b1-4)GlcNAc(b1-3)Gal(b1-4)GlcNAc(b1-2)Man(a1-3)[Fuc(a1-2)Gal(b1-4)GlcNAc(b1-3)Gal(b1-4)GlcNAc(b1-2)Man(a1-6)]Man(b1-4)GlcNAc(b1-4)GlcNAc
# Outline: as §1
# [5] = target: Fuc(a1-2)Gal(b1-4)GlcNAc(b1-3)[Fuc(a1-2)Gal(b1-4)GlcNAc(b1-6)]GalNAc
# Outline: as §1
# [6] = target: Fuc(a1-2)[Gal(a1-3)]Gal(b1-4)GlcNAc
# Outline: as §1
# [7] = target: Fuc(a1-2)[Gal(a1-4)]Gal(b1-4)GlcNAc
# Outline: as §1
# [8] = target: Fuc(a1-2)[GalNAc(a1-3)]Gal
# Outline: as §1
# [9] = target: Fuc(a1-2)[GalNAc(a1-3)]Gal(b1-4)GlcNAc(b1-2)Man(a1-3)[Fuc(a1-2)[GalNAc(a1-3)]Gal(b1-4)GlcNAc(b1-2)Man(a1-6)]Man(b1-4)GlcNAc(b1-4)[Fuc(a1-6)]GlcNAc
# Outline: as §1
# [10] = target: Fuc(a1-2)[GalNAc(a1-3)]Gal(b1-4)GlcNAc(b1-6)GalNAc
# Outline: as §1
# [11] = target: Fuc(a1-2)[GalNAc(a1-3)]Gal(b1-4)[Fuc(a1-3)]GlcNAc(b1-3)GalNAc
# Outline: as §1
# [12] = target: Fuc(a1-3)[Gal(b1-4)]GlcNAc6S
# Outline: as §1
# [13] = target: Gal(a1-3)Gal(b1-4)GlcNAc(b1-2)Man
# Outline: as §1
# [14] = target: Gal(a1-3)Gal(b1-4)GlcNAc(b1-2)Man(a1-3)[Gal(a1-3)Gal(b1-4)GlcNAc(b1-2)Man(a1-6)]Man(b1-4)GlcNAc(b1-4)GlcNAc
# Outline: as §1
# [15] = target: Gal(a1-3)Gal(b1-4)GlcNAc(b1-3)GalNAc
# Outline: as §1
# [16] = target: Gal(a1-3)[Gal(a1-4)]Gal(b1-4)GlcNAc
# Outline: as §1
# [17] = target: Gal(a1-4)Gal(b1-3)GlcNAc(b1-2)Man(a1-3)[Gal(a1-4)Gal(b1-3)GlcNAc(b1-2)Man(a1-6)]Man(b1-4)GlcNAc(b1-4)GlcNAc
# Outline: as §1
# Gal(a1-4)Gal(b1-4)GlcNAc = target: Gal(a1-4)Gal(b1-4)GlcNAc
# Outline: as §1
# [18] = target: Gal(a1-4)Gal(b1-4)GlcNAc(b1-2)Man(a1-3)[Gal(a1-4)Gal(b1-4)GlcNAc(b1-2)Man(a1-6)]Man(b1-4)GlcNAc(b1-4)GlcNAc
# Outline: as §1
# [19] = target: Gal(a1-4)Gal(b1-4)GlcNAc(b1-3)Gal(b1-4)Glc
# Outline: as §1
# Gal(b1-3)Gal(b1-4)GlcNAc = target: Gal(b1-3)Gal(b1-4)GlcNAc
# Outline: as §1
# [20] = target: Gal(b1-3)GalNAc(a1-3)[Fuc(a1-2)]Gal(b1-4)Glc
# Outline: as §1
# [21] = target: Gal(b1-3)GalNAc(a1-3)[Fuc(a1-2)]Gal(b1-4)GlcNAc
# Outline: as §1
# [22] = target: Gal(b1-3)GlcNAc(a1-3)Gal(b1-4)GlcNAc
# Outline: as §1
# [23] = target: Gal(b1-3)GlcNAc(a1-6)Gal(b1-4)GlcNAc
# Outline: as §1
# [24] = target: Gal(b1-3)GlcNAc(b1-2)[Gal(b1-3)GlcNAc(b1-6)]Man(a1-6)[Gal(b1-3)GlcNAc(b1-2)Man(a1-3)]Man(b1-4)GlcNAc(b1-4)GlcNAc
# Outline: as §1
# [25] = target: Gal(b1-3)GlcNAc(b1-6)Gal(b1-4)GlcNAc
# Outline: as §1
# [26] = target: Gal(b1-3)[Neu5Ac(a2-6)]GalNAc
# Outline: as §1
# Gal(b1-4)GlcNAc(b1-2)Man = target: Gal(b1-4)GlcNAc(b1-2)Man
# Outline: as §1
# [27] = target: Gal(b1-4)GlcNAc(b1-2)[Gal(b1-4)GlcNAc(b1-4)]Man(a1-3)[Gal(b1-4)GlcNAc(b1-2)[Gal(b1-4)GlcNAc(b1-6)]Man(a1-6)]Man(b1-4)GlcNAc(b1-4)GlcNAc
# Outline: as §1
# [28] = target: Gal(b1-4)GlcNAc(b1-3)Gal(b1-4)GlcNAc(b1-3)Gal(b1-4)GlcNAc(b1-2)[Gal(b1-4)GlcNAc(b1-3)Gal(b1-4)GlcNAc(b1-3)Gal(b1-4)GlcNAc(b1-6)]Man(a1-6)[Gal(b1-4)GlcNAc(b1-3)Gal(b1-4)GlcNAc(b1-3)Gal(b1-4)GlcNAc(b1-2)Man(a1-3)]Man(b1-4)GlcNAc(b1-4)[Fuc(a1-6)]GlcNAc
# Outline: as §1
# [29] = target: Gal(b1-4)GlcNAc(b1-3)Gal(b1-4)GlcNAc(b1-3)Gal(b1-4)GlcNAc(b1-3)Gal(b1-4)GlcNAc(b1-3)Gal(b1-4)GlcNAc(b1-2)Man(a1-3)[Gal(b1-4)GlcNAc(b1-3)Gal(b1-4)GlcNAc(b1-3)Gal(b1-4)GlcNAc(b1-3)Gal(b1-4)GlcNAc(b1-3)Gal(b1-4)GlcNAc(b1-2)Man(a1-6)]Man(b1-4)GlcNAc(b1-4)GlcNAc
# Outline: as §1
# [30] = target: Gal(b1-4)GlcNAc(b1-3)Gal(b1-4)GlcNAc(b1-3)Gal(b1-4)GlcNAc(b1-3)Gal(b1-4)GlcNAc(b1-3)Gal(b1-4)GlcNAc(b1-2)[Gal(b1-4)GlcNAc(b1-3)Gal(b1-4)GlcNAc(b1-3)Gal(b1-4)GlcNAc(b1-3)Gal(b1-4)GlcNAc(b1-3)Gal(b1-4)GlcNAc(b1-6)]Man(a1-6)[Gal(b1-4)GlcNAc(b1-3)Gal(b1-4)GlcNAc(b1-3)Gal(b1-4)GlcNAc(b1-3)Gal(b1-4)GlcNAc(b1-3)Gal(b1-4)GlcNAc(b1-2)Man(a1-3)]Man(b1-4)GlcNAc(b1-4)[Fuc(a1-6)]GlcNAc
# Outline: as §1
# Gal6S(b1-4)Glc = target: Gal6S(b1-4)Glc
# Outline: as §1
# [31] = target: GalNAc(b1-3)Gal(a1-4)Gal(b1-4)GlcNAc(b1-3)Gal(b1-4)Glc
# Outline: as §1
# GalNAc6S(b1-4)GlcNAc = target: GalNAc6S(b1-4)GlcNAc
# Outline: as §1
# [32] = target: GlcA3S(b1-3)Gal(b1-4)GlcNAc(b1-3)Gal(b1-4)Glc
# Outline: as §1
# [33] = target: GlcNAc(a1-6)Gal(b1-4)GlcNAc
# Outline: as §1
# [34] = target: GlcNAc(b1-2)[GlcNAc(b1-4)]Man(a1-3)[GlcNAc(b1-4)][GlcNAc(b1-2)Man(a1-6)]Man(b1-4)GlcNAc(b1-4)GlcNAc
# Outline: as §1
# GlcNAc(b1-3)Fuc = target: GlcNAc(b1-3)Fuc
# Outline: as §1
# [35] = target: GlcNAc(b1-3)Gal(b1-4)GlcNAc(b1-3)Gal(b1-4)GlcNAc(b1-3)Gal(b1-4)GlcNAc(b1-3)Gal(b1-4)GlcNAc(b1-2)Man(a1-3)[GlcNAc(b1-3)Gal(b1-4)GlcNAc(b1-3)Gal(b1-4)GlcNAc(b1-3)Gal(b1-4)GlcNAc(b1-3)Gal(b1-4)GlcNAc(b1-2)Man(a1-6)]Man(b1-4)GlcNAc(b1-4)[Fuc(a1-6)]GlcNAc
# Outline: as §1
# [36] = target: GlcNAc(b1-3)[GlcNAc(b1-4)][GlcNAc(b1-6)]GlcNAc
# Outline: as §1
# [37] = target: Neu5Ac(a2-3)Gal(b1-3)GlcNAc(b1-2)Man(a1-3)[Neu5Ac(a2-3)Gal(b1-3)GlcNAc(b1-2)Man(a1-6)]Man(b1-4)GlcNAc(b1-4)GlcNAc
# Outline: as §1
# [38] = target: Neu5Ac(a2-3)Gal(b1-3)GlcNAc(b1-3)GalNAc
# Outline: as §1
# [39] = target: Neu5Ac(a2-3)Gal(b1-4)GlcNAc(b1-2)[Neu5Ac(a2-3)Gal(b1-4)GlcNAc(b1-4)]Man(a1-3)[GlcNAc(b1-4)][Neu5Ac(a2-3)Gal(b1-4)GlcNAc(b1-2)[Neu5Ac(a2-3)Gal(b1-4)GlcNAc(b1-6)]Man(a1-6)]Man(b1-4)GlcNAc(b1-4)GlcNAc
# Outline: as §1
# [40] = target: Neu5Ac(a2-3)Gal(b1-4)GlcNAc(b1-3)[Neu5Ac(a2-3)Gal(b1-4)GlcNAc(b1-6)]GalNAc
# Outline: as §1
# [41] = target: Neu5Ac(a2-3)Gal(b1-4)GlcNAc(b1-6)[Neu5Ac(a2-3)Gal(b1-3)]GalNAc
# Outline: as §1
# [42] = target: Neu5Ac(a2-3)Gal(b1-4)GlcNAc6S
# Outline: as §1
# [43] = target: Neu5Ac(a2-6)Gal(b1-4)GlcNAc(b1-2)Man(a1-6)[Man(a1-3)]Man(b1-4)GlcNAc(b1-4)GlcNAc
# Outline: as §1
# [44] = target: Neu5Ac(a2-8)Neu5Ac(a2-3)[GalNAc(b1-4)]Gal(b1-4)Glc
# Outline: as §1
binder,measurement,setting,value
B1,glycan array binding signal (z-score),[1],-0.195
same,glycan array binding signal (z-score),[2],-0.054
same,glycan array binding signal (z-score),[3],-0.372
same,glycan array binding signal (z-score),[4],0.855
same,glycan array binding signal (z-score),[5],-0.067
same,glycan array binding signal (z-score),[6],-0.063
same,glycan array binding signal (z-score),[7],4.38
same,glycan array binding signal (z-score),[8],-0.106
same,glycan array binding signal (z-score),[9],-0.23
same,glycan array binding signal (z-score),[10],-0.096
same,glycan array binding signal (z-score),[11],-0.217
same,glycan array binding signal (z-score),[12],-0.324
same,glycan array binding signal (z-score),[13],1.69
same,glycan array binding signal (z-score),[14],5.84
same,glycan array binding signal (z-score),[15],3.54
same,glycan array binding signal (z-score),[16],3.32
same,glycan array binding signal (z-score),[17],4.07
same,glycan array binding signal (z-score),Gal(a1-4)Gal(b1-4)GlcNAc,3.63
same,glycan array binding signal (z-score),[18],8.66
same,glycan array binding signal (z-score),[19],4.55
same,glycan array binding signal (z-score),Gal(b1-3)Gal(b1-4)GlcNAc,-0.077
same,glycan array binding signal (z-score),[20],-0.352
same,glycan array binding signal (z-score),[21],-0.341
same,glycan array binding signal (z-score),[22],0.396
same,glycan array binding signal (z-score),[23],0.803
same,glycan array binding signal (z-score),[24],1.87
same,glycan array binding signal (z-score),[25],0.949
same,glycan array binding signal (z-score),[26],-0.398
same,glycan array binding signal (z-score),Gal(b1-4)GlcNAc(b1-2)Man,-0.334
same,glycan array binding signal (z-score),[27],1.1
same,glycan array binding signal (z-score),[28],3.3
same,glycan array binding signal (z-score),[29],3.18
same,glycan array binding signal (z-score),[30],3.77
same,glycan array binding signal (z-score),Gal6S(b1-4)Glc,-0.407
same,glycan array binding signal (z-score),[31],0.074
same,glycan array binding signal (z-score),GalNAc6S(b1-4)GlcNAc,-0.377
same,glycan array binding signal (z-score),[32],-0.414
same,glycan array binding signal (z-score),[33],-0.356
same,glycan array binding signal (z-score),[34],-0.324
same,glycan array binding signal (z-score),GlcNAc(b1-3)Fuc,-0.323
same,glycan array binding signal (z-score),[35],-0.279
same,glycan array binding signal (z-score),[36],-0.327
same,glycan array binding signal (z-score),[37],-0.382
same,glycan array binding signal (z-score),[38],-0.337
same,glycan array binding signal (z-score),[39],-0.348
same,glycan array binding signal (z-score),[40],-0.248
same,glycan array binding signal (z-score),[41],-0.386
same,glycan array binding signal (z-score),[42],-0.278
same,glycan array binding signal (z-score),[43],-0.418
same,glycan array binding signal (z-score),[44],-0.366
